From PubChem
An excerpt weighted towards active compounds, which were near 1.8% of everything screened.
NALP3 yeast inh = NALP3 inhibition in yeast. 330,000 tested, 0.39% active. Yeast reconstituted NLRP3/ASC/caspase-1, beta-gal luminescence, 24 h. inhibition, % at 10 µM;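 active means inhibition of 50% or more; inactive means inhibition below 50%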;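 further: plate controls were induced DMSO wells for no effect and uninduced yeast grown without galactose for full effect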
NALP1 yeast inh = NALP1 inhibition; S. cerevisiae NALP1/ASC/caspase-1 growth, X-gal OD620, 72 h; inhibition, % at 10 µM; 280,000 tested, 0.61% active; AID 2071; in the data active means inhibition mostly above about 24%, no sharp cut-off; inactive means mostly below about 32%
SUMO Mot1 rescue = SUMOylation pathway inhibition by Mot1-301 growth rescue | S. cerevisiae Mot1-301 growth rescue, ATP luminescence, 38.5C; percent above DMSO median, 100 means doubled | growth rescue, % at 18.8 µM | 320,000 tested, 1% active;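 active means every valid replicate shows activation above 250% relative to neutral control wells; inactive means the rest, any valid replicate at or below 250%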;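 further: OY570 slx delta 5 strain wells were the positive control but not used for scaling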
PolyA inh = yeast polyadenylation inhibition; S. cerevisiae SKY197-pL101 polyadenylation reporter, beta-gal luminescence; efflux-impaired pdr1/pdr3 knockout yeast; score 100 = 6 SD above DMSO; 300,000 tested, 0.02% active; activity score, % at 12 µM;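 active means lowest replicate activity score at least 50, where 100 means six control SD above control mean; inconclusive means lowest score under 50 but half or more replicates reach 50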;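 further: yeast exposed to compound for 9 h at 30 °C; higher score means more reporter readthrough which indicates perturbed polyadenylation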
* = called active by the depositor; ! = a repeat was not active.

Results for CCC1(C(=O)c2ccccc2)C2c3ccccc3OC(=O)C21C(C)=O (centres undefined) ?
NALP3 yeast inh: -1; NALP1 yeast inh: 27; SUMO Mot1 rescue: 5; PolyA inh: 15

What do the screens show for `COc1ccc(OCC(=O)N2CCN(Cc3ccc(SC)cc3)CC2)cc1`?
NALP3 yeast inh: 14; NALP1 yeast inh: -16; SUMO Mot1 rescue: 262*; PolyA inh: -29

How did CCn1c(C(=O)N2CCC(C(=O)N3CCC4(CC3)OCCO4)CC2)cc2sccc21 do in these assays?
NALP3 yeast inh: 27; NALP1 yeast inh: -4; SUMO Mot1 rescue: -7

What do the screens show for `CCn1nc(-c2cccs2)nc2c(=O)n(C)c(=O)nc1-2`?
NALP1 yeast inh: 33*

How did Oc1ccccc1-[n+]1c(-c2ccccc2)cc(-c2ccccc2)c(O)c1-c1ccccc1 do in these assays?
NALP3 yeast inh: 4; SUMO Mot1 rescue: 366*; PolyA inh: 1

Results for CCCC(=O)NC(Oc1ccc(Cl)cc1Cl)C(Cl)(Cl)Cl (centres undefined) ?
NALP3 yeast inh: 14; NALP1 yeast inh: 0; SUMO Mot1 rescue: -13; PolyA inh: 8

Results for CNC(=O)Oc1ccc2ncccc2c1 ?
NALP3 yeast inh: 7; NALP1 yeast inh: 52*; SUMO Mot1 rescue: 3; PolyA inh: 9

How did O=C(COC(=O)Cc1ccccc1)NC12CC3CC(CC(C3)C1)C2 do in these assays?
NALP3 yeast inh: -6; NALP1 yeast inh: 24*; SUMO Mot1 rescue: 46; PolyA inh: -27

Results for CC1N=C(c2ccccc2Cl)c2cc(Br)ccc2NC1=O (centres undefined) ?
NALP3 yeast inh: 13; NALP1 yeast inh: 14; SUMO Mot1 rescue: 11; PolyA inh: 29

How did CCOc1cc(CNCCc2c[nH]c3ccccc23)cc(Cl)c1OCC do in these assays?
NALP3 yeast inh: 20; NALP1 yeast inh: 54*; SUMO Mot1 rescue: -19; PolyA inh: 6

What do the screens show for `Cc1ccc2c(c1)CC1(CN2C)C(=O)NC(=O)N(c2cc(C)ccc2C)C1=O` (centres undefined)?
NALP3 yeast inh: 5; NALP1 yeast inh: 20; SUMO Mot1 rescue: -18; PolyA inh: -3

How did CNC(=O)N(C)c1ccc(C(O)(C(=O)OC)C(F)(F)F)cc1 (centres undefined) do in these assays?
NALP3 yeast inh: 1; NALP1 yeast inh: 42*; SUMO Mot1 rescue: 14; PolyA inh: -2

How did CCCCOc1ccc(CCN)cc1Cl do in these assays?
NALP3 yeast inh: 41; NALP1 yeast inh: 48*; SUMO Mot1 rescue: -5; PolyA inh: -17

Results for ClC1C(Cl)C(Cl)C(Cl)C(Cl)C1Cl (centres undefined) ?
NALP3 yeast inh: 4; SUMO Mot1 rescue: 331*!

Results for CC(=O)OC(C)(C)/C=C/C(=O)[C@](C)(O)[C@H]1[C@H](O)C[C@@]2(C)[C@@H]3CC=C4[C@H](C[C@H](O)C(=O)C4(C)C)[C@]3(C)C(=O)C[C@]12C ?
NALP1 yeast inh: 25

What do the screens show for `Cc1cnc[nH]1`?
NALP3 yeast inh: 6; SUMO Mot1 rescue: 106

What do the screens show for `CN1CCN(c2ccc([N+](=O)[O-])c(NCC3CCCO3)c2)CC1` (centres undefined)?
NALP3 yeast inh: 6; NALP1 yeast inh: 8; SUMO Mot1 rescue: -24; PolyA inh: -13

What do the screens show for `O=C1Nc2ccc(Br)cc2C(c2ccccc2Cl)=NC1O` (centres undefined)?
NALP3 yeast inh: 9; NALP1 yeast inh: -2; SUMO Mot1 rescue: 574*; PolyA inh: 12

Results for CSc1ccc(C(=O)C2CCCN(Cc3cnc(SC)nc3)C2)cc1 (centres undefined) ?
NALP3 yeast inh: 14; NALP1 yeast inh: 4; SUMO Mot1 rescue: 305*; PolyA inh: 3

What do the screens show for `OC12ONC(c3ccccn3)C1N1CCC2CC1` (centres undefined)?
NALP3 yeast inh: 3; NALP1 yeast inh: 21; SUMO Mot1 rescue: 14; PolyA inh: 45

What do the screens show for `O=C(NC1CN2CCC1CC2)c1cccc(Cl)c1` (centres undefined)?
NALP3 yeast inh: 6; NALP1 yeast inh: 13; SUMO Mot1 rescue: 168; PolyA inh: -3

Results for Cc1ccc(NC(=O)c2cc(-c3ccccc3)n(CCCN3CCOCC3)c2C)cc1 ?
NALP3 yeast inh: 11; NALP1 yeast inh: 37*; SUMO Mot1 rescue: 42; PolyA inh: -1

Results for O=c1[nH]c(=O)n(Cc2ccc(F)cc2)c(O)c1C=Nc1ccc(Cl)cc1 ?
NALP3 yeast inh: 0; NALP1 yeast inh: -8; SUMO Mot1 rescue: -12; PolyA inh: -2

What do the screens show for `C[C@]12CC[C@H](O)CC1=CCC1C2CC[C@]2(C)C(=O)[C@H](Br)CC12` (some centres undefined)?
NALP3 yeast inh: 30; SUMO Mot1 rescue: 113

What do the screens show for `Cc1cccc(N2C(=O)NC(=O)/C(=C/c3ccc(N4CCOCC4)cc3)C2=O)c1`?
NALP3 yeast inh: 4; NALP1 yeast inh: 6; SUMO Mot1 rescue: -6; PolyA inh: 21

What do the screens show for `C[C@]12CCC3C(CC[C@H]4C[C@@H](O)CC[C@]34C)C1C[C@@H](O)C2=O` (some centres undefined)?
NALP3 yeast inh: 47; SUMO Mot1 rescue: -17

Results for COc1ccc(CCN)cc1O ?
NALP3 yeast inh: 27; SUMO Mot1 rescue: 88; PolyA inh: inconclusive

Results for CN(C)c1ccc(/C=C2/C(=O)NC(=O)N(Cc3ccco3)C2=O)cc1 ?
NALP3 yeast inh: 11; NALP1 yeast inh: 8; SUMO Mot1 rescue: 383*; PolyA inh: 25

Results for COc1cc(/C=C/[N+](=O)[O-])ccc1O ?
NALP3 yeast inh: 23; NALP1 yeast inh: 94*; SUMO Mot1 rescue: 58; PolyA inh: 13

Results for Cn1c(O)c(C(c2ccncc2)c2c(O)n(C)c(=S)n(C)c2=O)c(=O)n(C)c1=S ?
NALP3 yeast inh: 5; NALP1 yeast inh: 7; SUMO Mot1 rescue: -3; PolyA inh: -26

Results for Cc1nccn1Cc1ccc(Cl)nc1 ?
NALP3 yeast inh: 1; NALP1 yeast inh: 20; SUMO Mot1 rescue: -8; PolyA inh: 14

How did CC1CC(OC(=O)c2ccccc2)(c2ccccc2)C(C)CN1C (centres undefined) do in these assays?
NALP3 yeast inh: 14; NALP1 yeast inh: 33*; SUMO Mot1 rescue: 150; PolyA inh: 14

How did Cc1c(C)c2ccc(OCC(=O)N3C[C@H]4C[C@@H](C3)c3cccc(=O)n3C4)cc2oc1=O do in these assays?
NALP3 yeast inh: 11; NALP1 yeast inh: 40*; SUMO Mot1 rescue: -18; PolyA inh: -6

Results for Fc1ccc(CCNCc2cccc(Cl)c2)cc1 ?
NALP3 yeast inh: 14; NALP1 yeast inh: 41*; SUMO Mot1 rescue: -5; PolyA inh: 3

Results for CCN(CC)c1ccc(/C=C2/C(=O)NC(=O)N(Cc3ccco3)C2=O)cc1 ?
NALP3 yeast inh: -1; NALP1 yeast inh: 21; SUMO Mot1 rescue: -1; PolyA inh: 14

Results for CSc1ncc(CN2CCCC(C(=O)c3ccccc3SC)C2)cn1 (centres undefined) ?
NALP3 yeast inh: 5; NALP1 yeast inh: 1; SUMO Mot1 rescue: 9; PolyA inh: -8

What do the screens show for `Brc1ccc2c(c1)C(OC1CN3CCC1CC3)c1ccccc1CS2` (centres undefined)?
NALP3 yeast inh: 7; NALP1 yeast inh: 57*; SUMO Mot1 rescue: -28; PolyA inh: 15
